Data published in ChEMBL document CHEMBL3988442, “University of Dundee, Small-Polar-MMV Screening Library” (2021).

target: AMP-activated protein kinase, AMPK (Homo sapiens) (UniProt P54646+O43741+P54619+Q9UGJ0+Q9Y478+Q13131+Q9UGI9); assay: AMP-dependent Kinase enzyme assay. An in vitro enzyme assay that detects ADP turnover that is directly proportional to AMPK activity. This uses naive AMPK that is activated during the assay with MK-8722; type: functional; set-up: scale not given: direction of the effect not stated beside the values; conditions: 30 µM

Point of comparison: `CN(C)c1cccc(C(=O)Nc2ccn(CCc3ccncc3)n2)c1`, Percent Effect 12.1%. Against it:
- CCc1c(C)nn2c(O)cc(C3CCN(C(=O)c4ccn(C)n4)C3)nc12 (centres undefined) — lower, -4.46%
- CCc1cc(NCCCNS(C)(=O)=O)nc(-c2ccccn2)n1 — lower, -7.82%
- CCCOc1cc(CNC(=O)Nc2cccc(C(C)=O)c2)ccn1 — lower, -3.21%
- CC(C)n1cc(CN(C)C[C@@H]2CCCN3CCCC[C@H]23)cn1 — lower, 3.96%
- COCCN1C(=O)[C@H]2CC[C@@H]1CN(S(=O)(=O)c1cccc(Cl)c1)C2 — higher, 27.4%
- Cc1cc(C)n(CCN2CCC(N(C)Cc3noc(C4CC4)n3)C2)n1 (centres undefined) — lower, 3.34%
- CC(C)NC(=O)CN(C)C(=O)c1csc(Cc2ccccc2F)n1 — lower, 5.04%
- Cc1ccc(C(=O)N2[C@@H]3CC[C@H]2CN(C)C(=O)C3)c(=O)[nH]1 — lower, 8.78%
- Cc1cc(C(=O)NCCC(=O)N2CCCc3ccccc32)no1 — lower, -5.97%
- Cn1ccnc1C(O)c1ccccc1N1CCN(CC2CCCC2)CC1 (centres undefined) — higher, 16.2%
- CC(C)(C)OC(=O)N(CCNS(=O)(=O)N1CCOCC1)C1CC1 — lower, 8.24%
- NCC(CO)Cc1ccc(C(F)(F)F)cc1 (centres undefined) — lower, -3.66%
- COc1c(F)cc(NC(=O)N2CCC(CSC)C2)cc1F (centres undefined) — lower, 2.71%
- CN(Cc1ncnn1C1Cc2ccccc2C1)C1CCS(=O)(=O)C1 (centres undefined) — lower, 1.61%
- COc1ccc(OC)c(C(=O)Nc2cccnc2-n2cncn2)c1 — lower, 2.13%
- CCC(c1ccccc1)S(=O)(=O)CCO (centres undefined) — lower, 0.669%
- O=C(NCC(F)(F)F)c1ccc(-n2cncn2)nn1 — lower, -2.06%
- COc1ccccc1CCNC(=O)CNCC1CN(C)CCO1 (centres undefined) — lower, -4.87%
